Among the data in ChEMBL document CHEMBL4513216, “Probing the Open Global Health Chemical Diversity Library for Multistage-Active Starting Points for Next-Generation Antimalarials” (ACS Infect Dis, 2020) are INHIBITION values, retold here.

Hit rate of the full screen: of about 65,000 compounds, about 2,100 (3.2%) showed an effect of 50% or more. The median lay at about -52%. Only a selection was taken, and strong results are over-represented in it overall.

For this test, the system named is Plasmodium falciparum. Briefly: Screen against P. falciparum Asexual Blood Stage (ABS), at 5uM. It is filed as functional, Dd2. Conditions: tested at 5 uM.
`COc1ccccc1NC(=O)N(CCO)Cc1ccsc1`: the INHIBITION was -19.5%. Turning to `CO[C@@H]1CCN(S(=O)(=O)c2cccs2)[C@H]1Cc1cccnc1`, the INHIBITION is recorded as -8.97%. `CC(C)(CO)CCCNC(=O)NC1(c2cccc(F)c2)CC1`: the INHIBITION stood at -79.4%. For `CCN(Cc1cnn(C)c1)C[C@H]1CC[C@@H](Cc2ccc(OC)nc2)O1`, the INHIBITION is 4.73%. On to `CN(C)C(C(=O)NCC1(N(C)C)CCOCC1)c1ccccc1F` (configuration not stated), for which the INHIBITION is reported as -6.85%. Under `CCCc1cncnc1N1CCC(NCc2ccncc2)CC1` stands 66.1%; under `CN1CCCC1CNC(=O)CCOc1ccc(Br)cc1` (configuration not stated), 62.6%; under `CC(=O)Nc1nc(C(=O)N2CCCC(n3cncn3)C2)cs1` (configuration not stated), -101%.

For the compound `CCOCc1cnc2n1CCN(C(=O)c1cn(C)c3ccccc13)C2C` (configuration not stated), the INHIBITION was -9.29%. As to `CCN1CCN(CC(C)(O)c2cccc(C(F)(F)F)c2)CC1` (configuration not stated), the INHIBITION was found to be 61.4%. With `Cc1nc(CNCc2c(C)nn(C)c2N2CCOCC2)cs1`, the INHIBITION was 27.5%.

For the compound `CC(=O)N1CCO[C@@H]2CN(S(=O)(=O)c3ccccc3F)C[C@@H]2C1`, the INHIBITION was -67.6%. As to `CNC(=O)C1(N2CCC[C@H]2C(=O)NC2CC2)CCCCC1`, the INHIBITION is on record as -145%. Under `c1ccc(Cc2nnc(CN3CCc4cncnc4C3)o2)cc1` stands 63.6%. With `COCC(=O)N1C[C@H]2CNC[C@@]2(C(=O)NCc2cc(C)n[nH]2)C1` the figure was 4.75%; with `CN(CCNC(=O)Nc1ccn(C)n1)Cc1ccc(F)cc1`, -27.6%. Take `CC(C)(CNc1cccc(Cl)c1)NC(=O)C1CCCN(CC(N)=O)C1` (configuration not stated): the INHIBITION is listed as -34.6%. As to `Cc1nn(C)c2nc(N(CCN(C)C)C3CCCC3)sc12`, the INHIBITION is -9.31%.

As to `COCC1Cn2nnc(-c3cnn(C)c3)c2CN1Cc1cccs1` (configuration not stated), the INHIBITION is listed as 59.2%. For the compound `CCOCCN1C[C@H](c2cccc(OC)c2)[C@@H](N)C1`, the INHIBITION was -3.38%. Regarding `COc1ccc(NC(=O)CNc2ccc(Br)cc2F)cc1`, the INHIBITION is recorded as -68.8%. Under `CC(=O)N1CCCC(c2nc(N(C)C)ncc2-c2cccc(F)c2)C1` (configuration not stated) stands -1.35%; under `O=C(N1CCCCC1)N1CCN(CC(O)c2ccccc2)CC1` (configuration not stated), -4.34%; under `COCCNc1nc(C2CCCC2)nc2c1CCNCC2`, 54.1%. Turning to `Cn1cc(S(=O)(=O)NCCc2ccsc2)cn1`, the INHIBITION was -97%.

Consider `Cn1cc(CNCC(c2ccc(Cl)cc2)n2cccn2)cn1` (configuration not stated), for which the INHIBITION is recorded as 18.1%. As to `CCO[C@H]1C[C@@H](O)C12CCN(C1CCN(c3ccccc3C)CC1)CC2`, the INHIBITION is on record as 10.7%. For the compound `CCN(CC)CC1CN(Cc2ccc(C)s2)Cc2nccn2C1` (configuration not stated), the INHIBITION is given as 66.7%. With `COc1ccccc1C1CNCCN1C(C)=O` (configuration not stated) the figure was -43.1%; with `CN(C)CCn1c(=O)n(C)c(=O)c2ccccc21`, -7.78%; with `CN1CCOC(CNCCOc2ccc(C#N)cc2)C1` (configuration not stated), -41.7%. In the case of `CN(C)CCCNC(=O)c1cnc(Cc2ccc(F)cc2)s1`, the INHIBITION is listed as 27.4%. Take `CC1CCN(CCNC(=O)c2ccn(-c3ccc(F)cc3)n2)CC1`: the INHIBITION was 60.9%. Under `CCOC(=O)C1CN(CC2CC2)Cc2ncn(CC)c21` (configuration not stated) stands 14%. Turning to `c1coc(-c2noc(CN3CCc4cncnc4C3)n2)c1`, the INHIBITION is 31%. Under `Cc1nc(CN2CCCn3cnc(COC(C)C)c3C2)cs1` stands -54.9%. Consider `O=C(Cn1ccc(-c2ccccc2)n1)N1CCN(C(=O)C2CC2)CC1`, for which the INHIBITION is on record as -54.1%. Under `CCc1cccc(N2CCC(NC(=O)c3ccoc3C)CC2)c1` stands -16.9%; under `Cc1ccc2[nH]c(CN3CC[C@@H](N4CCN(C)CC4)[C@H](O)C3)c(C)c2c1`, -41.6%.

For `CN(CCc1ccncc1)Cc1c(C2CCCC2)[nH]c2ncccc12`, the INHIBITION is recorded as -56.1%.

Consider `c1cncc(-c2nccc(CN3CCCC3)n2)c1`, for which the INHIBITION turned out to be -151%.

With `Nc1nnnn1NCc1cccc(Cl)c1Cl`, the INHIBITION is listed as -65.4%.

With `Cc1nn(C)c(N(C)C)c1CNCC(O)COc1cccc(F)c1` (configuration not stated), the INHIBITION is listed as -0.711%.

For the compound `Cc1nc[nH]c1CN1CCCC12CCN(c1nc3ccccc3s1)CC2`, the INHIBITION worked out at 24.2%. For the compound `OC1CCN(Cc2cc3c(cc2Br)OCCO3)CC1`, the INHIBITION is -16.3%. With `O=C(NCC(c1cccs1)N1CCOCC1)c1ccc(F)cc1Cl` (configuration not stated) the figure was -46.5%. `CS(=O)(=O)NC[C@]12COC[C@H]1CN(CCc1ccccc1)C2`: the INHIBITION was -29.9%. Consider `CN1CCO[C@@H]2CN(S(=O)(=O)c3cccs3)CC[C@@H]2C1`, for which the INHIBITION is recorded as -22.2%.

As to `CN(C)C(=O)N1C[C@H]2CC[C@@H](C1)N(C/C=C/c1ccc(F)cc1)C2`, the INHIBITION is listed as 57.8%. With `CN(C)S(=O)(=O)N1CC[C@]2(O)CCN(Cc3cccc(F)c3)C[C@@H]2C1` the figure was 20.7%; with `CCCS(=O)(=O)NCc1nc(C)cc(N2CCCC2)n1`, -76.8%; with `N#CCCN(C(=O)CN1CCCC1C1CCCCC1)c1ccccc1` (configuration not stated), 52.2%. `COCCN1CCC(CNC(=O)C2(c3cccc(Cl)c3)CC2)C1` (configuration not stated): the INHIBITION was -0.48%. Under `Cc1cc(NC(=O)C(C)N2CCN(c3ccc(C#N)cc3F)CC2)no1` (configuration not stated) stands -124%; under `COc1ccc2[nH]nc(CN3CCC(C(C)N(C)C)CC3)c2c1` (configuration not stated), 64.4%; under `Cc1nc(C2(O)CCCNCC2)sc1CCOc1ccc(F)cc1` (configuration not stated), 34.5%. Consider `c1cc(CNCc2ccc(-n3cncn3)nc2)cc(OC2CCCC2)c1`, for which the INHIBITION worked out at -6.1%. Under `Cc1ccc(N2CCC(Nc3ccc4nnc(C)n4n3)CC2)nc1` stands -89%; under `COC(=O)c1ccc(NC(C)c2ccc3c(c2)NC(=O)CO3)nn1` (configuration not stated), -143%; under `O=C(NC1CC1)N1CCc2ccc(=O)n(CCN3CCCC3)c2CC1`, -113%.

As for `NC(=O)C1(Cc2ccccc2-c2cncnc2)CCCNC1` (configuration not stated), the INHIBITION is -114%. With `CN(CC1CCCO1)c1nc(-c2cccnc2)nc2c1CCNCC2` (configuration not stated) the figure was -40%; with `Cc1[nH]c2ccccc2c1-c1ccnc(N[C@@H](C)CO)n1`, -21.2%; with `Cc1cc(=O)n(CC(=O)NC(C)C)c(Nc2ccc(F)c(C)c2)n1`, -47.4%. On to `CC1CCCN(CCNC(=O)c2ccn(-c3ccccc3)n2)C1` (configuration not stated), for which the INHIBITION came to 50.8%.

As for `CN1CCC2(C=C(C(=O)N(C)C)c3ccccc32)CC1`, the INHIBITION worked out at 61.5%. With `O=S(=O)(Cc1ccccc1CN1CC[C@H](CO)[C@H](O)C1)c1ccccc1` the figure was 16.9%; with `CC(C)c1nc(C2CCCN(Cc3nnc(C4CC4)o3)C2)no1` (configuration not stated), -52.6%; with `CN(C)c1ccc(C(CNS(=O)(=O)c2cccs2)N2CCCC2)cc1` (configuration not stated), 54.2%. Consider `CC(C)(C(=O)NCC1CCN(Cc2ccccn2)C1)c1ccccc1` (configuration not stated), for which the INHIBITION was 40.4%.

Turning to `CCC1CCC(NCCN2CCOCC2)CC1` (configuration not stated), the INHIBITION is 5.69%. Turning to `Cc1ccccc1OCC1CCCN(c2cc(N)nc(N)n2)C1` (configuration not stated), the INHIBITION was 44.5%. Turning to `Cn1ccnc1C(O)(CCNCc1ccco1)C(F)(F)F` (configuration not stated), the INHIBITION is 64.6%.

For `CC(C)c1noc(CN2CCC(c3nc4cc(Cl)ccc4o3)CC2)n1`, the INHIBITION is listed as -72.4%. With `CSc1ccc(C(C(=O)O)N2CCC(CO)CC2)cc1` (configuration not stated) the figure was -79.3%.

Regarding `C[C@@H]1CN(C2CCN(Cc3nn(C)c4cccc(Cl)c34)CC2)C[C@H](C)O1`, the INHIBITION was -9.68%. Under `CCOCc1nn(CC2CC2)c2c1CN(Cc1cccs1)CC2` stands -70.5%; under `Cc1cnc(N2CCC3(CC2)CC3CN(C)Cc2cccnc2)nc1` (configuration not stated), -28%. Under `Cc1cnc(N2CCC(OCCN3CCCCC3)C2)nc1C` (configuration not stated) stands 23.5%; under `N#Cc1ccc(C2CC(=O)Nc3c2cnn3C2CCCC2)cc1` (configuration not stated), 53.3%. In the case of `Cc1nnc2ccc(N3CCC4(CCOC4)C3)nn12` (configuration not stated), the INHIBITION is listed as -37.2%.

`COCCN1CCC(c2nc3ccc(NC4CCC4)cn3n2)CC1`: the INHIBITION is given as -2.13%. Under `Cc1nc(CC(=O)N2CCn3c(nnc3C(C)C)C2)cs1` stands 51.5%; under `O=C(C1CCOCC1)N1C[C@H]2CCC[C@@]2(COCc2ccccn2)C1`, -15.1%.

With `O=C(O)C1(Cc2ccc(-c3cccs3)cc2)CCNC1` (configuration not stated), the INHIBITION amounted to -44.3%. With `Cc1cc(C)c2nc(CN3CC[C@@H](O)C3)cc(O)c2c1` the figure was -6.9%; with `Cc1nc(CNC(=O)Nc2ccc3c(c2)CCCN3C)sc1C`, 60.4%; with `Cc1nc(C)n(CC2CCCN2CCCOc2ccc(C#N)cc2)n1` (configuration not stated), -33.2%. As to `CN(C)CCN1CCC(CNCc2c[nH]nc2C(C)(C)C)CC1`, the INHIBITION is -15.5%. For the compound `CN1CCN(Cc2ccncc2)C(=O)C12CCN(c1nccs1)CC2`, the INHIBITION was -78.4%.

`Cc1cc(C)c(N(CC(O)CNCc2ccco2)S(C)(=O)=O)c(C)c1` (configuration not stated): the INHIBITION was 60.7%. As for `CN(C)c1ncccc1CNC(=O)N1CCCC1CN1CCCC1` (configuration not stated), the INHIBITION is reported as -122%. With `CCNC(=O)O[C@H]1COCCN(c2nc3ccccc3s2)C1` the figure was 54.8%; with `Cc1c(Cl)cccc1S(=O)(=O)N1CCC(S(=O)(=O)c2nncn2C)CC1`, -68.7%; with `O=C(c1c(F)cc(Br)cc1F)N1CCc2cnccc21`, -110%. Turning to `CCn1cc(S(=O)(=O)N2CCC(C)Sc3ccccc32)cn1` (configuration not stated), the INHIBITION is listed as -0.433%. Turning to `O=c1[nH]c(N2CCN(C3CC3)CC2)nc2c1cnn2-c1ccccc1`, the INHIBITION came out at 50.1%.

On to `c1cnc(N2CC[C@@H]3O[C@@H](COCc4cccnc4)CC[C@@H]32)nc1`, for which the INHIBITION is reported as -60.3%. For the compound `Cc1nn(C)c(N2CCCN(C)CC2)c1CNC(=O)CCC(C)C`, the INHIBITION came out at -12.6%. With `Fc1ccc(CN2CCC3(CC2)CN(c2ccccn2)CCO3)cc1` the figure was 49%; with `Cc1cnn(CC2CCCN2Cc2nccn2C)c1` (configuration not stated), -72.8%; with `CC1CCCCN1CCNC(=O)c1ccn(-c2ccccc2)n1` (configuration not stated), 22%.

Take `COc1cccc(CN2C[C@@H]3COC[C@]3(COCc3ccncc3)C2)c1`: the INHIBITION is recorded as 33.5%. Consider `CC(=O)N1CCc2nc(-c3ccccc3)nc(NC(C)C)c2CC1`, for which the INHIBITION is -25.6%. Regarding `c1cc(C2CC2)n2cnc(C3CN(Cc4ccncc4)CCO3)c2c1` (configuration not stated), the INHIBITION is listed as -50%. `COc1ccccc1C1(CNc2nnc(C)c(C)c2C#N)CCOCC1`: the INHIBITION is on record as 3.69%. `CC(=O)N1CCN(c2nc3c(cnn3C(C)(C)C)c(=O)[nH]2)CC1`: the INHIBITION is reported as -76.5%.
